From the supplement of paper PMC10338343
± gives the standard deviation.

The sequences below were run on EfPiwi piRISC loaded with L1MC piRNA (26 nt) (assay: pre-steady-state target cleavage rate (min^-1); auxiliary factor: 500 nM Ephydatia muelleri Gtsf1; guide: L1MC piRNA 5'p-UAACUAAAUACUAUGCAAGCUGUAGG; MIWI and MILI are mouse PIWI proteins and EfPiwi is from a freshwater sponge; tags in brackets are library labels; higher = faster piRNA-guided slicing of the target).
Procedure, shortened: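 In HEPES–potassium acetate buffer at 33 °C, […] transcribed, DNA-blocked target RNA library was mixed with 1 nM active affinity-purified piRISC carrying one synthetic guide, with or without 500 nM GTSF1 partner protein, for 0–8 or 0–960 min. Uncleaved targets were sequenced and normalised to depth and to weakly complementary targets; three trials were pooled and k3 was capped at 0.0001 min^-1. The pre-steady-state cleavage rate followed from a burst-and-steady-state fit.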
With UCCUGGAUGUGCUUGCAUUGUAUUUAGUUA the “pre-steady-state target cleavage rate” value was 0.00484 ± 0.0027. In the case of UCCUGCUACAUCUUGCAUAGUAUUUAGUUA, the “pre-steady-state target cleavage rate” value is reported as 0.0423 ± 0.014. UCCUGGAUGUGAUUGCAUAGUAUUUAGUUA was tested, and the “pre-steady-state target cleavage rate” value was 0.00623 ± 0.0031. For UCCUCCAACAGCUUGGAUAGUAUUUAGUUA, the “pre-steady-state target cleavage rate” value was 0.0467 ± 0.011. In the case of UCCUGGAUGUGCUGUGCAUAGUAUUUAGUUA, the “pre-steady-state target cleavage rate” value is reported as 0.00568 ± 0.0024. In the case of UCCUGCUACGAGCUUGCAUAGUAUUUAGUUA, the “pre-steady-state target cleavage rate” value is reported as 0.00866 ± 0.0022. For UCCUGGAUGUCGAACGAUAGUCAUUUAGUUA, the “pre-steady-state target cleavage rate” value was less than 0.0001. UCCUGGAUGUCGAACGAUACAUUUUAGUUA was tested, and the “pre-steady-state target cleavage rate” value was less than 0.0001. With UCCUGGAUGUGCUUGCAUACUAUUUAGAUA the “pre-steady-state target cleavage rate” value was 0.00202 ± 0.0015. UCCUCCUAGAGCUUGCUUAGUAUUUAGUUA was tested, and the “pre-steady-state target cleavage rate” value was 0.0217 ± 0.0064. For UCCUGGAUGUCGAACCAUACUAAUUAGUUA, the “pre-steady-state target cleavage rate” value was less than 0.0001. With UCCUGGAUCAGCUUGCAUAGUAUUUAGUUUA the “pre-steady-state target cleavage rate” value was 0.0394 ± 0.011. For UCCUGGAUGUCGAACGAUAGUAUUUAGGUA, the “pre-steady-state target cleavage rate” value was less than 0.0001. UCCUGGAACACUUGCAUAGUAUUUAGUUA was tested, and the “pre-steady-state target cleavage rate” value was 0.0107 ± 0.0034. In the case of UCCUCCUACUAGCUUGCAUAGUAUUUAGUUA, the “pre-steady-state target cleavage rate” value is reported as 0.127 ± 0.035. For UCCUCCUACAGCAAGCAUAGUAUUUAGUAA, the “pre-steady-state target cleavage rate” value was 0.00371 ± 0.0026. For UCCUCGUACAGCUUGCAUAGUAUUUAGAUA, the “pre-steady-state target cleavage rate” value was 0.00437 ± 0.0019. With UCCUCCUACAGCUUGCAGUAGUAUUUAGUUA the “pre-steady-state target cleavage rate” value was 0.00539 ± 0.0033. In the case of UCCUGCUACAGCUUGCAUAGGUAUUUAGUUA, the “pre-steady-state target cleavage rate” value is reported as 0.00304 ± 0.0019. UCCUGGAAACAGCUUGCAUAGUAUUUAGUUA was tested, and the “pre-steady-state target cleavage rate” value was 0.164 ± 0.034. In the case of UCCUGGAUGUCGAACCAUAGAUAUUAGUUA, the “pre-steady-state target cleavage rate” value is reported as less than 0.0001. For UCCUGGUACAGCUUCCAUAGUAUUUAGAAA, the “pre-steady-state target cleavage rate” value was 0.00336 ± 0.0013. For UCCUCCUACUCCUUGCAUAGUAUUUAGUUA, the “pre-steady-state target cleavage rate” value was 0.165 ± 0.046. In the case of UCCUGCUACAGCUUGCAUAGUAUGUAGUUA, the “pre-steady-state target cleavage rate” value is reported as 0.00311 ± 0.0014. For UCCUGCUACAGGUUGCAUAGUAUUUAGUAA, the “pre-steady-state target cleavage rate” value was 0.00478 ± 0.0019. In the case of UCCUCCUAGUCCUUGCAUAGUAUUUAGUAA, the “pre-steady-state target cleavage rate” value is reported as 0.00549 ± 0.0034. With UCCUGGUACAGCUUGCGAUAGUAUUUAGUUA the “pre-steady-state target cleavage rate” value was 0.00543 ± 0.0019. With UCCUGGAUGACGAUGCAUAGUAUUUAGUUA the “pre-steady-state target cleavage rate” value was 0.00546 ± 0.0027. For UCCUGGAUGAGCUUGCAUACUAUUUAGAUA, the “pre-steady-state target cleavage rate” value was 0.00231 ± 0.0021. With UCCUGCUUCAGCUUGCAUAGUAUAUAGUUA the “pre-steady-state target cleavage rate” value was 0.00887 ± 0.0035. UCCUGGAUGUCGAACCAUGGUAUUUAGUUA was tested, and the “pre-steady-state target cleavage rate” value was less than 0.0001. In the case of UCCUGGUACAGCUUGCAUAGUAAUUUAGUUA, the “pre-steady-state target cleavage rate” value is reported as 0.00647 ± 0.0026. For UCCUGGUACAGCUUGCCAUAGUAUUUAGUUA, the “pre-steady-state target cleavage rate” value was 0.0045 ± 0.0021. UCCUGGAUGUCGAACCAUAGUAUUUACGUUA was tested, and the “pre-steady-state target cleavage rate” value was less than 0.0001. UCCUCCAACAGCUUGCAUAGUAAUUAGUUA was tested, and the “pre-steady-state target cleavage rate” value was 0.0103 ± 0.0047. UCCUGGAUGUGCUUGCAUAGUAUUUUGUUA was tested, and the “pre-steady-state target cleavage rate” value was 0.00341 ± 0.0026. In the case of UCCUGCUAGUCCUUGCAUAGUAUUUAGAAA, the “pre-steady-state target cleavage rate” value is reported as 0.00294 ± 0.0025. UCCUGCUACAGCUUGCAUAGUAUUUUGUUA was tested, and the “pre-steady-state target cleavage rate” value was 0.00916 ± 0.0029. With UCCUGGAACAGCUUGCAUAGUAUUUACGUUA the “pre-steady-state target cleavage rate” value was 0.00579 ± 0.0024. With UCCUGGAUGUCGAACCAUUGAAUUUAGUUA the “pre-steady-state target cleavage rate” value was less than 0.0001.
